# A selection: hits, their analogues and other compounds. The true share with any hit is near 7.7%.
# FMDV inh = antivirals against foot and mouth disease virus. FMDV antiviral cell-based qHTS. Potency, µM (doses to about 57.9 µM), inactives show at the highest dose activity change, negative = inhibition, hits mostly inhibitors. 410,000 tested, 1.2% active. AID 1159524; calls by dose curve; tested in HEK293T cells; note: read-out not given here; potency is the fitted concentration of half-maximal effect; nearly all actives have a fitted effect of over 45% in size
# Sm TGR inh = S. mansoni TGR enzyme inhibition | purified TGR, DTNB reduction, TNB absorbance 405 nm | 360,000 tested, 3% active | Potency, µM (doses to about 114 µM), for the others: top-dose activity change, negative = inhibition, most hits filed as inhibitors; note: potency is the fitted concentration of half-maximal effect; nearly all actives have a fitted effect of over 60% in size
#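 First, TGR (20 nM dispensed) and NADPH were mixed with compound. Second, a 15 min room-temperature incubation followed. Third, further NADPH and then DTNB were added to start the reaction. Finally, TNB absorbance was monitored kinetically.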
# Giardia FBPA inh = inhibitors of Giardia lamblia fructose-1,6-bisphosphate aldolase; 290,000 tested, 0.71% active; Potency, µM (titrated, usually from 59.6 µM), without a hit: top-dose activity, negative = inhibition, usual class: inhibitors; A8B2U2; purified Giardia FBPA; note: potency is the fitted concentration of half-maximal effect; nearly all actives have a fitted effect of over 55% in size
# Target sequence (A8B2U2 whole entry, looked up): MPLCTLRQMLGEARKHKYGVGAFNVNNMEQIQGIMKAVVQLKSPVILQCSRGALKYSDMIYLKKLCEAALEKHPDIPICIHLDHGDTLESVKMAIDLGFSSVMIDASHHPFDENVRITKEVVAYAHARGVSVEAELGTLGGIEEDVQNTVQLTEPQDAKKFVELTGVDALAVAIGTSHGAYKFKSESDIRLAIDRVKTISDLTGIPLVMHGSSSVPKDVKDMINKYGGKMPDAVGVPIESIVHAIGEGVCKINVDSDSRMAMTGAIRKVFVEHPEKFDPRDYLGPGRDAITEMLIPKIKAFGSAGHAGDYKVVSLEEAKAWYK
#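 Giardia FBPA (40 nM reagent) was preincubated 10 min at RT with compound (up to 57.5 uM final), then substrate plus GAPDH/TPI/NAD/arsenate coupling system with diaphorase/resazurin was added; resorufin fluorescence (525/598 nm) was read after 20 min.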
# HCMV inh = blocks human cytomegalovirus replication. HFF cells, HCMV-luciferase reporter, 72 h; active compounds read low. activity change, negative = inhibition, % at 57.5 µM. 410,000 tested, 4.5% active; in the data active = activity change below about -60%; inconclusive = no clear call, values can overlap the other calls; inactive = above about -39%
#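 Steps: HFFs plated, 16 h 37C; compounds added; HCMV-luciferase added to MOI 1 PFU/cell; 72 h 37C; OneGlo reagent, 5 min room temperature; luminescence read, normalized to controls.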
# RE007 growth inh = less growth of the S. pombe RE007 Vpr strain; S. pombe RE007 Vpr strain, BacTiter-Glo ATP luminescence, 24 h; Potency, µM (doses to about 92.2 µM), inactives show at the top dose activity change, negative = less growth, usual class: inhibitors; 360,000 tested, 0.21% active; AID 651644; active = well fitted falling curve with a large enough effect; inconclusive = small, poorly fitted or top-dose-only effect; inactive = no such curve, though single readings can be large or run the other way; note: potency is the fitted concentration of half-maximal effect; nearly all actives have a fitted effect of over 50% in size
#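 Fission yeast strain RE007, carrying one chromosomally integrated HIV-1 vpr copy, was seeded at OD 0.01 in PMG+AL medium with 23 nL pinned compound. After 24 h at 30 °C and 99% humidity, viability was read by BacTiter-Glo luminescence.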
# Tb PYK inh = blocks Trypanosoma brucei pyruvate kinase; Q57TT1; TbPYK enzyme, Kinase-Glo Plus ATP luminescence, 45 min; Potency, µM (titrated, usually from 76.8 µM), for the others: at the highest dose activity, negative = inhibition, most hits filed as inhibitors; 410,000 tested, 0.12% active; note: potency is the fitted concentration of half-maximal effect; nearly all actives have a fitted effect of over 50% in size
#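 Quantitative HTS: titrated library compounds versus trypanosomal pyruvate kinase in TEA buffer (pH 7.2) containing KCl, MgCl2, BSA and Tween-20. Reactions were initiated with ADP, 130 uM final. Kinase-Glo Plus luminescence was read after 45 min at RT.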
# * hit, by the source's call; ? = inconclusive; nt = no result given; ! = a repeat was not active; [ ] = remark or other dose. Unless noted, calls come from the whole dose curve; as a rule, active = well fitted curve in the direction sought with a large enough effect; inconclusive = small, poorly fitted or top-dose-only effect, or another doubt; inactive = no such curve, though single readings can be large; an effect the other way counts as inactive or inconclusive. % is set by controls: 0 for no effect and ±100 for the full control effect.
SMILES,FMDV inh,Sm TGR inh,Giardia FBPA inh,HCMV inh,RE007 growth inh,Tb PYK inh
CCOC(=O)Cc1ccc(NC(=O)N(Cc2ccc(CC)cc2)Cc2cn[nH]c2-c2ccc(OC)cc2)cc1,-16%,2%,nt,-2,nt,-5%
Cn1c(=O)c2c(nc(Br)n2CCCc2ccccc2)n(C)c1=O,-24%,-2%,-17%,9,1%,0%
COc1ccc(C(=O)c2ccc(Cl)c([N+](=O)[O-])c2)cc1,?,?,-4%,-83*,-9%,0%
Cc1ccc(S(=O)(=O)c2cn(Cc3ccccc3)c3cc(N4CCCC4)c(F)cc3c2=O)cc1,-1%,-2%,nt,3,nt,3%
CS(=O)(=O)c1ccc(Cl)c(NC(=O)CSc2n[nH]c(N)n2)c1,-18%,13%,nt,-37,-22%,0%
Cc1nc2nc(SCC(=O)NC(C)c3ccccc3)nn2c(C)c1Cc1c(F)cccc1Cl (stereo unspecified),-19%,-9%,nt,-17,nt,-6%
COCCNC(=O)CSc1cn(CC(=O)N2CCCCCC2)c2ccccc12,4%,3%,nt,49,nt,-12%
COc1cccc2sc(N3CCN(C(=O)c4ccco4)CC3)nc12,7%,9%,nt,-1,5%,-4%
CCOC(=O)c1c(C)[nH]c(CCC(=O)Nc2ccccc2C(=O)OC)c1C,-8%,0%,nt,-73*,nt,-2%
Cc1ccc(-c2cn3cccc(C)c3n2)cc1NS(=O)(=O)c1ccccc1,19%,6%,nt,-85*,nt,3%
Cc1cc(C)c(C#N)c(SCCN2CCCCC2)n1,-15%,1%,1%,-96*,-10%,-11%
CC(C)[C@H](NC(=O)c1cc2cc(Cl)ccc2n1C)C(=O)N1CCC(C(=O)O)CC1,-11%,-6%,-13%,-33,4%,-1%
CC(Cc1ccccc1)NCc1ccccc1O (stereo unspecified),-9%,-16%,6%,-67*,7%,0%
O=C(CC(c1ccc(F)cc1)c1ccco1)N1CCCC1 (stereo unspecified),4%,14µM*,2%,-6,1%,-11%
O=C(NCCCCc1ccccc1)c1nn(-c2ccccc2F)nc1CO,0%,3%,nt,-20,nt,0%
CCOC(=O)c1cccc(NC(=O)c2ccc3c(Cl)c4c(nc3c2)CCC4)c1,-5%,2%,nt,50,nt,7%
CCC(=O)[C@@]1(C)[C@H](C)C[C@@H]2[C@@H]3CCC4=CC(=O)C=C[C@@]4(C)[C@H]3[C@H](O)C[C@]21C,nt,nt,-13%[21.7 µM],nt,nt,4%[33.2 µM]
Cc1ccc(-n2c(C)cc(C(=O)COc3c(CO)cc(F)cc3CO)c2C)cc1C,?,-9%,-8%,-92*,14%,-11%
C[n+]1ccc(/C=C/c2ccc(Br)cc2)cc1,-15%,2%,1%,-63*,0%,0%
COc1ccccc1CNc1cc(-c2cccc(NS(C)(=O)=O)c2)ncn1,?,nt,-9%,nt,nt,nt
CC(=O)N1CCN(C2=Nc3cccc4cccc2c34)CC1,nt,11%[11.4 µM],4µM*,-3,-5%,13%
CC1=C(C(=O)Nc2ccccc2C)C(c2cccnc2)n2nc(SCc3ccccc3F)nc2N1 (stereo unspecified),?,5%,nt,-4,nt,-1%
CC(C)n1c(-c2ccco2)csc1=Nc1cccnc1,25µM*,-18%,2%,-79*,-28%,-8%
Cc1ccccc1-n1c(SCC(=O)NC(N)=O)nc2sc(-c3ccccc3)cc2c1=O,-7%,1%,1%,-71*,4%,1%
COc1cccc(C(=O)CN2CCN(S(=O)(=O)c3ccc(Br)cc3)CC2)c1,-8%,14µM*,-9%,nt,8%,2%
SMILES,FMDV inh,Sm TGR inh,Giardia FBPA inh,HCMV inh,RE007 growth inh,Tb PYK inh
Cc1ccc(S(=O)(=O)CCC(=O)Nc2ccccc2C)cc1,7%,40µM*,-2%,7,16%,0%
O=C(COc1cccc(NC(=O)c2cccc([N+](=O)[O-])c2)c1)c1ccc(F)cc1,?,0%,-12%,12,-3%,5%
O=[N+]([O-])c1cccnc1N/N=C/c1ccccc1O,3%,-3%,0%,-97*,0%,-27%
Cc1ccc(S(=O)(=O)Cn2nnnc2CN(Cc2ccco2)CC2CCCO2)cc1 (stereo unspecified),-14%,28µM*,-2%,0,27%,4%
O=[N+]([O-])c1ccc(NNC(=S)Nc2ccc(F)cc2)cc1,0%,-25%,?,-99*,16%,-29%
O=C(CCS(=O)(=O)c1ccc(Br)cc1)Nc1ccccn1,-16%,3.2µM*,-2%,?,-3%,-3%
Cc1ccc2sc(N(CCCN(C)C)C(=O)c3ccco3)nc2c1C,-3%,-2%,nt,-62*,nt,4%
S=c1[nH]nc(-c2ccccc2)n1C1C=CCCC1 (stereo unspecified),6%,0%[11.4 µM],-8%,-16,5%,8.9µM*
Cc1cc(-c2ccco2)n(CC(=O)NCc2ccco2)n1,-13%,40µM*,-3%,-24,17%,-13%
CCOc1ccc(NC(=O)CC2C(=O)N(c3ccccc3)C(=O)N2Cc2ccc3c(c2)OCO3)cc1 (stereo unspecified),3%,1%,nt,4,nt,0%
Cc1cc(C(=O)Cn2ncc(Cl)c(Cl)c2=O)c(C)n1CC(F)(F)F,?,45µM*,-2%,-100*,-4%,-7%
Cn1cc(CN2CC3C[C@@H]4CC2C[C@H](C3)C4)c(-c2ccc3c(c2)OCCO3)n1,0%,-19%,?,33,-4%,-22%
COC(=O)[C@H]1CC2(CC=C(C)C)C(=O)[C@@](CC=C(C)C)(C(=O)C(C(=O)c3ccccc3)=C2OC)C1(C)C (tested in a mixture with another compound),nt,nt,4%,nt,nt,nt
Cc1ccc(CN2CCC(CNC(=O)c3cc4ccc5cccnc5c4[nH]3)CC2)cc1,-29%,15%,nt,-106*,nt,-3%
CCCCc1cc(=O)oc2cc(O)ccc12,-11%,nt,6%,-104*,8%,0%
CCCN(CCC)CCCNC(=O)c1cn(CC)c2ccc(S(=O)(=O)N(C)C3CCCCC3)cc2c1=O,8%,-18%,-11%,-82*!,1%,0%
Cc1ccc(Nc2nc(C)c(NC(=O)c3ccc(C)cc3)c(Nc3ccc(C)cc3)n2)cc1,-26%,0%,nt,-63*,nt,-10%
CCCCC[C@@H](C)N1C[C@@H](COCc2ccccc2)Oc2cc(N3CC[C@@H](N(C)C)C3)ccc2S1(=O)=O,-10%,nt,nt,-20,-20%,5%
COCC(=O)N1CCC2(CCCN(c3ccc(-c4ccccc4)cc3)C2)CC1,-13%,nt,-12%,nt,nt,0%
COc1cccc(-c2csc(N3CCN(C(=O)Nc4ccc(Cl)cc4)CC3)n2)c1,?,0%,-11%,?,-15%,-12%

# Source: PubChem (National Center for Advancing Translational Sciences (NCATS))
